In PubChem BioAssay (EPA / NIEHS):
Inconclusive results are not listed. Activity calls are given as the source filed them. How the source made its calls: active means hit-call score of the fitted dose curve at least 0.9, where 1 is the maximum; inconclusive means response in the unintended direction; inactive means score below 0.9.

Read-out: ABC Transporter (ABCB11), ABCB11 (gene 8647)
Experiment: CLD_ABCB11_48hr: CellzDirect (CLD) Gene Expression Assay for ABC Transporter (ABCB11) at 48 hours (AID 2283697)
Description: CLD_48hr is a cell-based, multiplexed-readout assay that uses hepatocyte, a human liver primary cell, with measurements taken at 48 hours after chemical dosing in a 96-well plate.CLD_ABCB11_48hr is one of 16 assay component(s) measured or calculated from the CLD_48hr assay. It is designed to make measurements of mRNA induction, a form of inducible reporter, as detected with chemiluminescence signals by Quantitative Nuclease Protection Assay (qNPA) technology.Data from the assay component CLD_ABCB11_48hr was analyzed at the endpoint, CLD_ABCB11_48hr, in the positive analysis fitting direction relative to DMSO as the negative control and baseline of activity. Using a type of inducible reporter, gain-of-signal activity can be used to understand changes in the reporter gene as they relate to the gene ABCB11. Furthermore, this assay endpoint can be referred to as a primary readout. To generalize the intended target to other relatable targets, this assay endpoint is annotated to the transporter intended target family, where subfamily is ABC transporter.
Human hepatocyte cultures were treated daily for two consecutive days with fresh dosing solutions containing appropriate concentrations of the 320 ToxCast chemicals (chemical identities were blinded to CellzDirect and other ToxCast collaborators), vehicle control (0.2% DMSO), and positive control inducers as summarized in Table 1. Due to the large number of treatment groups and chemicals examined, the ToxCast chemicals were divided into two groups (spanning two independent cultures of hepatocytes from separate donor preparations (Hu778: ToxCast plates 1 and 2; Hu776: ToxCast plates 3 and 4). Each preparation of human hepatocyte cultures was treated with respective vehicle control, medium only control, set of six positive controls/reference chemicals for the five hepatic receptor pathways, and a subset of eight of the ToxCast chemicals (indoxacarb, pyrithiobac-sodium, norflurazon, cyhalofop-butyl, methomyl, thiram, acetochlor, and propiconazole). These replicate data, coupled with internal replicates designed within the blinded ToxCast chemical library, provided additional data to evaluate interindividual differences between hepatocyte preparations and their potential impact on chemical profiles.Cell morphology and integrity were evaluated using phase-contrast microscopy as an indicator of hepatocyte cell health (Tyson & Green, 1987). Cultures for each treatment group (i.e., media, vehicle [0.2% DMSO], positive control inducers [multiple concentrations], and the ToxCast chemicals [multiple concentrations]) were observed and cell morphology was assessed relative to vehicle control cultures at each harvest time point (0, 6, 24, or 48 h). […] Images were evaluated at the conclusion of the study to assess changes in cell integrity and account for the effects of chemical exposure on uncharacteristic changes in concentration-dependent gene expression profiles. The results from these determinations of apparent cytotoxicity were annotated (yes/no) alongside the corresponding qNPA data for reference.At the conclusion of each treatment period, hepatocyte cultures (96-well) were washed with 1 volume of HBSS, lysed by addition of 25 ul ArrayPlate lysis buffer (HTG, Tucson, AZ), and 70 ul/well of Denaturation Oil, denatured by incubation at 95C for 10 min, and frozen at approximately -70C until analysis by nuclease protection assay (qNPA) (Roberts et al., 2007). For qNPA analysis, cell lysates were thawed at 50C for approximately 30 min, qNPA probes were added, and samples were incubated at 95C for 10 min to begin the detection process by denaturing the target RNA, dissociating the duplexes and secondary structure hybridization. At the conclusion of the hybridization period, S1 nuclease reagent was added to each sample to digest all nonprotected nucleotides at 50C for 60-90 min. […]

Structure (SMILES)	outcome	AC50
Oc1ccc(Cl)cc1Cc1ccccc1	inactive	
COP(=O)(OC)OC=C(Cl)Cl	inactive	
COP(=S)(OC)Oc1ccc([N+](=O)[O-])cc1	inactive	
CNC(=O)/C=C(\C)OP(=O)(OC)OC	inactive	
O=C(Nc1ccccc1)Nc1cnns1	inactive	
CCOc1nc(NC)nc(NC(=O)NS(=O)(=O)c2ccccc2C(=O)OC)n1	inactive	
O=C1c2ccccc2C(=O)N1SC(Cl)(Cl)Cl	inactive	
O=C(NC(=O)c1c(F)cccc1F)Nc1ccc(OC(F)(F)C(F)OC(F)(F)F)c(Cl)c1 (centres undefined)	inactive	
CCCN(CCC)c1c([N+](=O)[O-])cc(C(F)(F)F)cc1[N+](=O)[O-]	inactive	
CCS(=O)(=O)c1cccnc1S(=O)(=O)NC(=O)Nc1nc(OC)cc(OC)n1	inactive	
CCOCN(C(=O)CCl)c1c(C)cccc1CC	inactive	
CC[C@H](C)[C@H]1O[C@]2(C=C[C@@H]1C)C[C@@H]1C[C@@H](C/C=C(\C)[C@@H](O[C@H]3C[C@H](OC)[C@@H](O[C@H]4C[C@H](OC)[C@@H](O)[C@H](C)O4)[C@H](C)O3)[C@@H](C)/C=C/C=C3\CO[C@@H]4[C@H](O)C(C)=C[C@@H](C(=O)O1)[C@]34O)O2 (tested in a mixture with another compound)		0.206 µM (active)
Cc1cc(C)nc(NC(=O)NS(=O)(=O)c2ccccc2C(=O)OC2COC2)n1	inactive	
COC(=O)c1ccccc1S(=O)(=O)NC(=O)N(C)c1nc(C)nc(OC)n1	inactive	
N#Cc1c(Cl)c(Cl)c(Cl)c(C#N)c1Cl	inactive	
CCc1ccc(C(=O)NN(C(=O)c2cc(C)cc(C)c2)C(C)(C)C)cc1	inactive	
Oc1cc(Cl)ccc1Oc1ccc(Cl)cc1Cl	inactive	
Clc1ccccc1-c1nnc(-c2ccccc2Cl)nn1	inactive	
COc1cc(OC)nc(NC(=O)NS(=O)(=O)c2cc(NC=O)ccc2C(=O)N(C)C)n1	inactive	
